{"source": "PubChem BioAssay AID652010", "about": "(The Scripps Research Institute Molecular Screening Center, 2013)", "note": "In all, about 370,000 compounds went through this assay and about 4,100 (1.1%) were called active. What follows is part of a selection rich in actives, with near analogues and random picks from the rest. Unmarked numbers belong to inactive results.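 How the source made its calls: active means inhibition above the mean over all tested compounds plus 3 SD (cut at about 3.6% in these data); inactive means the rest.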"}
{"experiment": "DAX1 (NR0B1) inhibitors on StAR promoter, primary screen, cell-based, luminescence, SF-1 (NR5A1), full-length DAX-1 (AID 652010);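 further: 0% = DAX-1 cells with DMSO and 100% = cells lacking DAX-1 with DMSO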", "settings": "HEK293T StAR-luciferase reporter, SF-1/DAX-1 repression relief; at 6.8 µM; stronger effect = higher value"}
{"compound": "C=CCN1C(=O)[C@@H](CC(=O)NCCCOCCCC)[C@]2(C(=O)OCC)CCCCC/C=C/12", "inhibition": "0.1%"}
{"compound": "Cc1c[nH]c2cccc(-c3ccc(Cl)cc3)c12", "inhibition": "-0.32%"}
{"compound": "COC(=O)[C@]12C[C@H](CC(=O)N3CCOCC3)C(=O)N(Cc3ccc(Cl)cc3Cl)C1=C[C@H](COCc1ccccc1)O[C@@H]2C", "inhibition": "-0.57%"}
{"compound": "CC(C)(C)c1ccc(CSc2nnc(-c3cccs3)o2)cc1", "inhibition": "-0.57%"}
{"compound": "Cc1ccc(NC(=S)NNC(=O)CSc2nnc(SCc3ccccc3Cl)s2)cc1", "inhibition": "-0.55%"}
{"compound": "Nn1c(SCC(=O)Nc2cccc3ccccc23)nnc1-c1cc(-c2ccc(F)cc2)n[nH]1", "inhibition": "-0.54%"}
{"compound": "CCN(C(=O)CSc1cccc[n+]1[O-])c1ccccc1", "inhibition": "-1.71%"}
{"compound": "CC1CCN(CCCNC(=O)CN2C(=O)CSc3ccc(S(=O)(=O)N4CCCCC4)cc32)CC1", "inhibition": "4.58% (active)"}
{"compound": "Cc1ccc(CN2CCC(N3CCC(C(=O)NCC4CCCO4)CC3)CC2)o1", "note": "(stereo not given)", "inhibition": "0.9%"}
{"compound": "COc1ccc(S(=O)(=O)n2nc(C)c(S(=O)(=O)N3CCOCC3)c2C)cc1", "inhibition": "-0.25%"}
{"compound": "CCN(CCCNC(=O)c1ccc2c(c1)NC(=O)CN2C)c1cccc(C)c1", "inhibition": "-0.89%"}
{"compound": "CSc1ccc(C=Nn2c(-c3ccc(F)cc3)n[nH]c2=S)cc1", "inhibition": "-1.55%"}
{"compound": "Cc1sc2ncnc(N3CCC(C(=O)Nc4ccc(F)cc4Cl)CC3)c2c1C", "inhibition": "1.94%"}
{"compound": "O=C(CSc1nc2ccccc2nc1N1CCCCC1)N1CCN(S(=O)(=O)c2cccc([N+](=O)[O-])c2)CC1", "inhibition": "0.77%"}
{"compound": "COc1ccc2nc(SCc3ccccc3)nc(C)c2c1", "inhibition": "5.06% (active)"}
{"compound": "CC(C)CNc1cccc2c1S(=O)(=O)N(Cc1cn(Cc3ccccc3C(F)(F)F)nn1)Cc1ccccc1O2", "inhibition": "0.13%"}
{"compound": "Cc1ccc(NS(=O)(=O)c2cc3c(cc2Br)NC(=O)CO3)cc1C", "inhibition": "-2.1%"}
{"compound": "O=c1c2cc([N+](=O)[O-])ccc2nc2n1CCC2", "inhibition": "0.07%"}
{"compound": "O=C(O)C1CC=CCC1C(=O)NCCc1ccccc1", "note": "(stereo not given)", "inhibition": "-0.12%"}
{"compound": "O=C(NN=CC=Cc1ccccc1)C(O)C(O)C(=O)NN=CC=Cc1ccccc1", "note": "(stereo not given)", "inhibition": "0.1%"}
{"compound": "COC(=O)[C@H](C(C)C)N1CCc2nnn(Cc3ccc(C)cc3)c2-c2ccccc2S1(=O)=O", "inhibition": "-0.28%"}
{"compound": "CNc1ccc([N+](=O)[O-])cc1C(=O)O", "inhibition": "0.42%"}
{"compound": "O=C(COC(=O)CNC(=O)c1ccccc1F)NCC(F)(F)F", "inhibition": "-0.62%"}
{"compound": "NS(=O)(=O)c1ccc(CCNC(=O)c2ccc(Cl)cc2[N+](=O)[O-])cc1", "inhibition": "-0.5%"}
{"compound": "O=C(N/N=C/C=C/c1ccco1)c1cccs1", "inhibition": "0.78%"}
{"compound": "O=C(NCCc1ccc(F)cc1)c1ccc(S(=O)(=O)N2CCCCC2)cc1", "inhibition": "-1.79%"}
{"compound": "COC(=O)C[C@@H]1CC[C@@H]2[C@@H](COc3ccc(NC(=O)Nc4ccc(F)c(F)c4)cc3C(=O)N2C)O1", "inhibition": "-1.81%"}
{"compound": "COC(=O)c1ccccc1-n1cc(COC(=O)NCCc2ccccc2)nn1", "inhibition": "-0.35%"}
{"compound": "COc1cccc(N(C)C(=O)[C@@H](C)[C@@H](O)c2ccc3ccccc3c2)c1", "inhibition": "-0.75%"}
{"compound": "CCCOc1ccc(-c2c(C(=O)N/N=C/c3ccco3)nnn2-c2nonc2N)cc1", "inhibition": "-0.59%"}
{"compound": "O=C(CCCCCn1c(=O)[nH]c2ccccc2c1=O)NCCc1c[nH]c2ccccc12", "inhibition": "-0.81%"}
{"compound": "COC(=O)c1cc(NC(=O)c2cc(C(C)(C)C)nn2Cc2cccc(C)c2)ccc1N1CCOCC1", "inhibition": "-0.35%"}
{"compound": "CC(C)CNc1cccc2c1S(=O)(=O)N(Cc1cn(Cc3ccc(Cl)cc3)nn1)Cc1ccccc1O2", "inhibition": "-0.85%"}
{"compound": "COc1ccc(Nc2cc(=O)n(-c3ccccc3)c3c2c(=O)n(C)c(=O)n3C)cc1", "inhibition": "0.33%"}
{"compound": "CCC(=O)NC(=Nc1nc2ccccc2s1)NC(=O)CC", "inhibition": "3.92% (active)"}
{"compound": "COC(=O)[C@@]12CCCCC3=C1N(CCC3)C(=O)[C@H]2CC(=O)NCc1cccc2ccccc12", "inhibition": "-0.9%"}
{"compound": "CCOC(=O)/C=C/c1ccccc1O", "inhibition": "0.4%"}
{"compound": "O=C(NC1CCCCN(Cc2cccc(C(F)(F)F)c2)C1=O)c1ccccc1I", "note": "(stereo not given)", "inhibition": "-0.84%"}
{"compound": "Cc1c(N=Nc2ccc(N(C)C)cc2)c(=O)n(-c2ccccc2)n1C", "inhibition": "4.03% (active)"}
{"compound": "Cn1c(SCC(=O)c2ccccc2)ncc(C(=O)Nc2ccc(F)cc2)c1=O", "inhibition": "0.92%"}
{"compound": "CCCCOc1ccc(-c2nnc(-c3ccco3)o2)cc1", "inhibition": "4.13% (active)"}
{"compound": "O=C(CC1C(=O)NCCN1Cc1ccc(-c2ccccc2)cc1)NCC1CCOCC1", "note": "(stereo not given)", "inhibition": "-0.29%"}
{"compound": "Cc1cc2oc(C(=O)Nc3c(C)n(C)n(-c4ccccc4)c3=O)c(C)c2cc1Cl", "inhibition": "-0.22%"}
{"compound": "CCOC(=O)Cn1c2c(n(-c3ccc(F)cc3)c1=O)C=C(c1ccccc1)[C@@H](C)C(C(=O)N(C)C1CCCCC1)=C2", "inhibition": "-1.69%"}
{"compound": "O=C(CSc1nnc2ccccn12)c1ccccc1", "inhibition": "4.08% (active)"}
{"compound": "O=C(c1cnn(-c2ccc(Cl)cc2)c1)c1ccccc1O", "inhibition": "6.14% (active)"}
{"compound": "Cc1ccccc1OCC(=O)Nc1ccc2c(c1)ncn2C", "inhibition": "4.8% (active)"}
{"compound": "C#CCCN([C@H](C(=O)OC)C(C)C)S(=O)(=O)c1ccc(F)cc1Br", "inhibition": "-0.77%"}
{"compound": "COc1cc(/C=C/C(=O)OCC(=O)NCCCc2ccccc2)ccc1O", "inhibition": "-0.2%"}
{"compound": "Cc1ccc(C)c(NC(=O)CCS(=O)(=O)c2ccccc2)c1", "inhibition": "0.88%"}
{"compound": "Cc1ccccc1Nc1nc(N)nc(CSc2nnc3ccccn23)n1", "inhibition": "0.79%"}
{"compound": "COC(=O)c1c(C(=O)OC)c2n(c1C)CCS2", "inhibition": "0.03%"}
{"compound": "CCOc1ccc(-c2nnc(-c3ccco3)o2)cc1", "inhibition": "6.66% (active)"}
{"compound": "CC1(C(=O)Nc2cccc3c2CCCC3)CCN1C(=O)C1(c2ccccc2)CC1", "note": "(stereo not given)", "inhibition": "-0.73%"}
{"compound": "CN(CC(=O)Nc1cccc(F)c1)C(=O)C1CC(=O)N(CCc2ccccc2)C1", "note": "(stereo not given)", "inhibition": "4.19% (active)"}
{"compound": "O=C(O)Cn1c(Cc2ccccc2)nc2ccccc21", "inhibition": "0.13%"}
{"compound": "CCC(c1ccc(NC(=O)OC(C)(C)C)cc1)c1cc(OC)cc(OC)c1", "note": "(stereo not given)", "inhibition": "-0.05%"}
{"compound": "CC(C)CNS(=O)(=O)CC1NCCc2ccccc21", "note": "(stereo not given)", "inhibition": "-0.78%"}
{"compound": "O=C(Nc1cccc(Cl)c1)OC1CC2CC1[C@H]1CCCCN1[C@H]2Cc1ccccc1", "note": "(stereo not given in full)", "inhibition": "-0.06%"}
{"compound": "O=C(COc1ccc(-c2ccccc2)cc1)NN=C1CCCC1", "inhibition": "-1.32%"}
{"compound": "O=C(NC(=S)Nc1ccc(Cl)cc1Cl)C1CC1", "inhibition": "5.23% (active)"}
{"compound": "CCCCNC(=O)C[C@@H]1C(=O)N(CCc2ccc(Cl)cc2)C2=CCCC[C@]21C(=O)OCC", "inhibition": "-1.99%"}
{"compound": "CCOC(=O)C1(Cc2ccccc2)CCN(Cc2cn(C(C)=O)c3ccccc23)CC1", "inhibition": "-0.4%"}
{"compound": "N#CCC[C@H]1CC[C@]2(CCCN(Cc3ccc(Cl)cc3)C2)O1", "inhibition": "0.06%"}
{"compound": "COc1ccc(CN2C/C(=C/c3ccccc3)N3C(=O)C[C@@H](c4ccccc4)N=C23)c(OC)c1", "inhibition": "-0.16%"}
{"compound": "CN1CCN(CCNC(=O)Nc2ccccc2[N+](=O)[O-])CC1", "inhibition": "-0.08%"}
{"compound": "CCCc1cc(C(=O)Nc2ccc(Cl)cn2)cs1", "inhibition": "16.1% (active)"}
{"compound": "CCCCn1nc(C(=O)N2CCc3ccccc32)c2ccccc2c1=O", "inhibition": "-1%"}
{"compound": "COc1ccc(C=C(C#N)C#N)c(CSc2ccccn2)c1", "inhibition": "-0.31%"}
{"compound": "CC(CCN1CCC(C(O)(c2ccccc2)c2ccccc2)CC1)Oc1ccc(C(F)(F)F)cc1", "note": "(stereo not given)", "inhibition": "-0.91%"}
{"compound": "COc1ccc(Nc2ccc3ccccc3c2)cc1", "inhibition": "3.94% (active)"}
{"compound": "O=C1CC[C@@H](COc2ccc3[nH]cc(-c4ccccc4)c3c2-c2ccccc2)N1", "inhibition": "-0.82%"}
{"compound": "Cc1cc(Br)cn2c(Cc3ccccc3C(F)(F)F)c(-c3ccc(C#N)cc3)nc12", "inhibition": "-0.14%"}
{"compound": "CC1CC(C)CN(CCC(=O)Nc2ccc3c(c2)CCC3)C1", "note": "(stereo not given)", "inhibition": "-0.49%"}
{"compound": "CC(=O)c1ccc(NC(=O)c2sc3nc4n(c(=O)c3c2C)CCCCC4)cc1", "inhibition": "4% (active)"}
{"compound": "COCCCNC(=O)COc1cc(C)c(Cl)c(C)c1", "inhibition": "-0.64%"}
{"compound": "CN1CCN(C(=O)c2ccc(NC(=O)c3ccc(Br)o3)cc2)CC1", "inhibition": "0.03%"}
{"compound": "Nc1nc2c(ncn2[C@@H]2O[C@H](CNCc3ccc(OCCCN4CCOCC4)cc3)[C@@H](O)[C@H]2O)c(=O)[nH]1", "inhibition": "1.17%"}
{"compound": "Cc1ccnc(NC(=O)CCNS(=O)(=O)c2ccc(C)c(C)c2)c1", "inhibition": "16.4% (active)"}
{"compound": "CNC(=O)c1[nH]cnc1C(=O)N[C@@H](CC(C)C)C(=O)OC(C)(C)C", "inhibition": "-0.49%"}
{"compound": "COc1ccc(CN2C(=O)N3Cc4cc(OC)ccc4C3CS2(=O)=O)cc1", "note": "(stereo not given)", "inhibition": "-0.73%"}
{"compound": "CC(NS(=O)(=O)c1ccc(OCC(=O)N2CCCC2)cc1)c1ccccc1", "note": "(stereo not given)", "inhibition": "0.22%"}
{"compound": "Clc1ccc(-n2c(SC/C=C/c3ccccc3)nnc2-c2ccco2)cc1", "inhibition": "-1.85%"}
{"compound": "Cn1c(=O)c([N+](=O)[O-])c(Oc2ccccc2)c2ccccc21", "inhibition": "-1.48%"}
{"compound": "CN(Cc1ccccc1)C(=O)COC(=O)/C=C/c1ccc2c(c1)OCO2", "inhibition": "0.06%"}
{"compound": "CCOC(=O)[C@@]12CCC3=C1N(CCC3)C(=O)[C@H](CC(=O)N1CCN(C(=O)c3ccco3)CC1)C2", "inhibition": "0.29%"}
{"compound": "CCOC(=O)N1CCN(S(=O)(=O)c2ccc3c(c2)C(C)C(=O)N3)CC1", "note": "(stereo not given)", "inhibition": "0.76%"}
{"compound": "CCOC(=O)N1CCN(C(=O)C[C@H]2C[C@@]3(C(=O)OC)C(=C[C@H](C4CCCC4)O[C@@H]3C)N(Cc3ccccc3)C2=O)CC1", "inhibition": "-0.29%"}
{"compound": "COc1ccc(-c2csc(Cc3nc(O)cs3)n2)cc1", "inhibition": "4.06% (active)"}
{"compound": "COc1ccccc1C(=O)NC1CCCCN(C(C)C)C1=O", "note": "(stereo not given)", "inhibition": "-0.1%"}
